Data taken from PubChem BioAssay (NCI).
About 83,000 compounds went through this panel and 20% of them were active in at least one assay; those are over-represented in the sample as a whole.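 For each line, cells grew in 96-well plates with the test compound present at a single concentration for 48 hours.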 Unmarked numbers belong to inactive results. Active and inactive are the calls of the source. How the source made its calls: active means growth percent below 10; inactive means the rest.

How the values were obtained:
Experiment in all cases: NCI-60 one-dose screen, 48 h (100 = growth as untreated, 0 = no growth, -100 = all killed)
Conditions in all cases: 10 µM unless noted
HCT-15 colon = tested on: HCT-15 colon
HT29 colon = tested on: HT29 colon
SNB-75 CNS = tested on: SNB-75 CNS
SNB-19 CNS = tested on: SNB-19 CNS
U251 CNS = tested on: U251 CNS
PC-3 prostate = tested on: PC-3 prostate
SK-MEL-5 melanoma = tested on: SK-MEL-5 melanoma
UACC-62 melanoma = tested on: UACC-62 melanoma
LOX IMVI melanoma = tested on: LOX IMVI melanoma
SK-MEL-28 melanoma = tested on: SK-MEL-28 melanoma
SK-MEL-2 melanoma = tested on: SK-MEL-2 melanoma
EKVX NSCLC = tested on: EKVX NSCLC
SN12C renal = tested on: SN12C renal
UO-31 renal = tested on: UO-31 renal
TK-10 renal = tested on: TK-10 renal
ACHN renal = tested on: ACHN renal
CAKI-1 renal = tested on: CAKI-1 renal
CCRF-CEM leukemia = tested on: CCRF-CEM leukemia
MOLT-4 leukemia = tested on: MOLT-4 leukemia

| Compound | growth (HCT-15 colon) | growth (HT29 colon) | growth (SNB-75 CNS) | growth (SNB-19 CNS) | growth (U251 CNS) | growth (PC-3 prostate) | growth (SK-MEL-5 melanoma) | growth (UACC-62 melanoma) | growth (LOX IMVI melanoma) | growth (SK-MEL-28 melanoma) | growth (SK-MEL-2 melanoma) | growth (EKVX NSCLC) | growth (SN12C renal) | growth (UO-31 renal) | growth (TK-10 renal) | growth (ACHN renal) | growth (CAKI-1 renal) | growth (CCRF-CEM leukemia) | growth (MOLT-4 leukemia) |
| --- | --- | --- | --- | --- | --- | --- | --- | --- | --- | --- | --- | --- | --- | --- | --- | --- | --- | --- | --- |
| COC(=O)C1=C(C(=O)ON)[C@@H]2C=C[C@@]1([C@@H](Cc1ccccc1)Nc1ccccc1)O2 | -47.6% (active) | 57.7% | 108% | 104% | 92.2% | 101% | 101% | 90% | 77.7% | 73.3% | 94% | 97.7% | 81.5% | 71.1% | -23.4% (active) | -95.5% (active) | 86% | -13.5% (active) | 7.55% (active) |
| Nc1nc(Nc2ccccc2SSc2ccccc2Nc2nc(N)nc(-c3cccs3)n2)nc(-c2ccsc2)n1 | 56.7% | 98.7% | 98.3% | 87.7% | 53.1% | 57.2% | 94.7% | 71% | 35.9% | 98.7% | 99.1% | 77.3% | 27.3% | -45.5% (active) | 118% | 65.3% | 20% | 60.5% | 63.2% |
| CCCCCCCCOc1ccc(/C=N/Nc2cc(C)nc3ccc(Br)cc23)cc1 | 21% | 11.9% | 20% | 76.1% | 16.5% | 60.8% | 76.9% | 92.7% | 22.4% | 80.9% | 96.2% | 85% | 68.2% | 64.7% | 90.3% | 52.1% | 84.1% | 7.66% (active) | 58% |
| CC(Oc1ccc(C(=O)O)cc1C(F)(F)F)c1ccc(Oc2ccccc2)cn1 (stereo not given) | 80.6% | 121% | 90.1% | 96.7% | 94.4% | 108% | 98.7% | 91.8% | 97% | 95.1% | 123% | 103% | 98.3% | 79.2% | 99.5% | 104% | 95.9% | 101% | 106% |
| C=C1C(=O)O[C@H]2[C@H]1CC/C(COC(=O)NCc1c[nH]c3ccc(Cl)cc13)=C\CC[C@@]1(C)O[C@@H]21 | -60.2% (active) | -78.8% (active) | -6.74% (active) | 32.3% | -3.11% (active) | 9.72% (active) | -17.6% (active) | -73.8% (active) | -76.3% (active) | -63% (active) | -6.51% (active) | -22.4% (active) | -60.1% (active) | -99.6% (active) | -53.9% (active) | -98% (active) | -96.4% (active) | -11.1% (active) | 3.46% (active) |
| COc1ccc(/C=C(\C#N)n2nc3cccc(F)c3n2)cc1 | 96.9% | 112% | 81.5% | 94.6% | 102% | 111% | 95.8% | 91% | 101% | 103% | 100% | 104% | 104% | 89.6% | 100% | 99.7% | 81.2% | 98% | 100% |
| CCCCCCNC(=O)Oc1ccc(/C(=C(\C)c2ccccc2)c2ccc(OCCN3CCCCC3)cc2)cc1 | 8.13% (active) | -6.46% (active) | 92.5% | 74.6% | 50.1% | 47.9% | 71.2% | 5.21% (active) | 53.9% | 48.8% | 75.3% | 77.7% | 71.4% | 39.4% | 83.3% | 90.2% | 44.8% | 60.7% | 43.7% |
| COc1cc2c(-c3cc4c(cc3CNCCc3ccc5c(c3)OCO5)OCO4)cccc2c(OC)c1O | 59.4% | 92% | 44.9% | 87.4% | 75.1% | 60.9% | 78.8% | 79.1% | 72.8% | 97.6% | 92.9% | 77.4% | 78.8% | 45.5% | 102% | 79.2% | 54.9% | 79.5% | 56.5% |
| Cc1ccccc1NS(=O)(=O)c1cccc(C(=O)Nc2ccc(Br)cc2)c1 | 37.3% [25 µM] | 47.8% [25 µM] | 53.7% [25 µM] | 42.9% [25 µM] | 53% [25 µM] | 27.3% [25 µM] | -38.9% [25 µM] (active) | 25.9% [25 µM] | 39.2% [25 µM] | 60% [25 µM] | 42.9% [25 µM] | 16.6% [25 µM] | 42.9% [25 µM] | 22.8% [25 µM] | 55.9% [25 µM] | 47% [25 µM] | 26.2% [25 µM] | 42.4% [25 µM] | 26.9% [25 µM] |
| Cc1ccc(-n2c3c(c(-c4ccccc4)c2-c2ccccc2)C2=NCCN2C=N3)cc1 | 81.3% | 88% | 70.5% | 88.5% | 92% | 76.8% | 68.1% | 75.1% | 93.6% | 110% | 99.3% | 80.8% | 85% | 68.9% | 144% | 96.4% | 72.9% | 98.5% | 92.9% |
| COc1cc(C2=C(c3cn(C)c4ccccc34)COC2=O)cc(OC)c1OC | 5.39% (active) | 7.04% (active) | -31.3% (active) | 15.5% | 13.8% | 13.3% | 0.365% (active) | 12.6% | 2.86% (active) | 21.3% | 27.7% | 28.2% | 25% | 10.4% | 44.2% | 28% | 7.16% (active) | 8.87% (active) | 12.2% |
| NC(=O)Nc1ccc(-n2cnc3cc(-c4ccc(O)cc4)ccc32)cc1 | 97.8% | -7.1% (active) | 102% | 98.7% | 83.4% | 96% | 85.9% | 108% | 104% | 100% | 116% | 112% | 94% | 87.2% | 121% | 92% | 95.2% | 94.5% | 84.9% |
| CCN(CC)c1ccc(C(=O)c2ccccc2)cc1 | 105% | 95% | 93.5% | 97.7% | 87.2% | 97.9% | 96.9% | 96% | 100% | 104% | 96.3% | 98.4% | 98.8% | 82% | 97.9% | 98.2% | 83.1% | 104% | 87.6% |
| CCCNC(=O)Oc1ccc(/C(=C(\C)c2ccccc2)c2ccc(OCCCN(C)C)cc2)cc1 | 38.7% | 5.5% (active) | 86.2% | 84.9% | 68.8% | 71.7% | 86.2% | 54.2% | 75.6% | 70.8% | 92.6% | 80.1% | 77.4% | 50% | 84.8% | 93.3% | 83.4% | 75.7% | 66.5% |
| C#CCNC(=O)[C@]1(C)CC[C@]2(C)CC[C@@H]3C(=CC[C@H]4[C@@]3(C)CC[C@H]3C(C)(C)C(=O)CC[C@]43C)[C@@H]2C1 | 98% | 93.1% | 102% | 102% | 99.1% | 64.6% | 93.3% | 83.2% | 96.2% | 102% | 96.2% | 100% | 97.9% | 80.5% | 86.4% | 98% | 83.1% | 69.4% | 93.1% |
